CBX7 inh: CBX7 inhibition, primary AlphaScreen; O95931; AlphaScreen His6-CBX7 / biotin-H3K27me3 peptide binding; active compounds read low; normalised signal (fraction of DMSO) (no concentration beside the values); 1.1% of 66,000 active; AID 1224903; in the data active = normalised signal below about 0.5
Target sequence (O95931 whole entry, looked up): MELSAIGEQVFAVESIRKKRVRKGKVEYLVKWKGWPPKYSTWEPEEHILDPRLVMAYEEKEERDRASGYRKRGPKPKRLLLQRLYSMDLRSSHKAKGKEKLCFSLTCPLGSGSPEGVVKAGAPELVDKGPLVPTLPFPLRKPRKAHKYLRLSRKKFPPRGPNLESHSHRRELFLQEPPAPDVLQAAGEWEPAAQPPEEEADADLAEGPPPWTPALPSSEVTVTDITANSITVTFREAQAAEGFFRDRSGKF
Numbers without * were called inactive. Shown is part of a subset that was picked to be rich in hits.

SMILES | CBX7 inh
Cc1cc(NS(=O)(=O)c2ccc(N3CCCC3=O)cc2)no1 | 1.2
N#Cc1ccccc1NC(=O)CC1Sc2ccccc2NC1=O (stereo unspecified) | 1.2
COc1ccc(-c2c(-c3ccc(OC)cc3O)n[nH]c2C)cc1 | 0.66
COCCNC(=O)c1cc(=O)[nH]c2ccc(S(=O)(=O)N3CCCCCC3)cc12 | 1.1
COCCN(CCOC)S(=O)(=O)c1ccc(C(=O)Nc2nnc(COC)o2)cc1 | 0.58
COC(=O)c1ccc(Nc2nnc(-c3ccc(C)c(S(=O)(=O)N4CCCCC4)c3)c3ccccc23)cc1 | 1
CC1(C(=O)NC2CCCCCCC2)CCC(=O)N1Cc1ccc(F)cc1 (stereo unspecified) | 1
Cc1ccc(C(NC(=O)C(C)C)c2cc(Cl)c3cccnc3c2O)cc1 (stereo unspecified) | 0.63
COc1ccc(OC)c(NS(=O)(=O)c2ccc(OC)c3ncccc23)c1 | 1
CCOc1ccc2nc(N3CCCC(C(=O)Nc4c(C)cccc4C)C3)sc2c1 (stereo unspecified) | 1.3
O=C(CCN1C(=O)c2cccnc2C1=O)Nc1cccc(F)c1 | 0.44*
Cc1ccc(NC2c3ccccc3C(=O)N2c2ccc(Cl)cc2)cc1C (stereo unspecified) | 0.89
CCCN1CCN(C(=O)CCc2c(C)nc3cc(-c4ccc(OC)cc4OC)nn3c2C)CC1 | 1
c1ccc(Oc2ccc(-c3[nH]c(-c4ccccc4)nc3-c3ccccc3)cc2)cc1 | 0.47*
Cc1ccc(NC2c3ncccc3C(=O)N2Cc2ccc(F)cc2)cc1C (stereo unspecified) | 0.79
O=C(c1cnn(-c2ccccc2)c1-n1cccc1)N1CCc2ccccc2C1 | 1
CCC1CCCCN1CCCNC(=O)c1ccc2c(c1)N=C(C)c1cc(Cl)ccc1S2 (stereo unspecified) | 0.81
COc1ccc(Nc2nc(-c3ccc(Br)cc3)cs2)cc1 | 0.9
Cc1nc(NC(=O)c2ccccc2)sc1-c1csc(Nc2ncccn2)n1 | 1
N#Cc1nc(COc2ccc(F)cc2)oc1N1CCC(C(N)=O)CC1 | 0.99
O=C(CCCn1c(=O)[nH]c2ccccc2c1=O)N1CCN(c2ncccn2)CC1 | 1.1
O=C(Nc1ncn[nH]1)c1ccc(F)cc1 | 0.63
CCOc1ccc(C(=O)Nc2ccc(C)cc2)cc1Br | 1.2
Cc1cc(Nc2ccc(C(=O)O)cc2)n2ncnc2n1 | 0.95
COc1ccccc1CNc1ccc2c(c1)ncn2C(C)(C)C | 0.66
SMILES | CBX7 inh
COc1ccc(NC(=O)CC2Sc3ccccc3NC2=O)cc1OC (stereo unspecified) | 0.98
Cc1nc2cc(NCc3ccc(C(C)C)cc3)ccc2n1C | 0.7
Cc1ccccc1Nc1nc(-c2ccc(OCc3ccc(Br)cc3)cc2)cs1 | 0.75
COc1ccc(OC)c(Nc2nc(-c3cccc(N4C(=O)c5ccccc5C4=O)c3)cs2)c1 | 0.88
COc1ccc(CN2C(=O)c3cccnc3C2O)cc1 (stereo unspecified) | 0.01*
COC(=O)c1c[nH]n2c(NC3CCCCCC3)c(-c3ccc(F)cc3)nc12 | 0.45*
O=C(Nc1cc(-c2nc3ccccc3s2)ccc1Cl)c1ncn[nH]1 | 0.85
O=C(C1CCN(c2nc3ccccc3[nH]2)CC1)N1CCN(Cc2ccc3c(c2)OCO3)CC1 | 1.1
Cc1cccc(OCC(=O)Nc2ccc(-c3nc4ncccc4o3)cc2)c1C | 1.1
Cc1cc(NC(=O)CSc2nc(NCc3ccc(Cl)cc3)c3ccccc3n2)n[nH]1 | 0.83
Cc1cc2cc(CCNC(=O)c3ccc4ccccc4c3)c(=O)[nH]c2cc1C | 0.97
CCC(=O)Nc1ccc(Nc2nc3cc(Cl)c(Cl)cc3nc2-n2nc(C)cc2C)cc1 | 1.1
COc1ccc(Cn2c(=O)c3cccnc3n(CC(=O)Nc3ccc(F)cc3)c2=O)cc1 | 0.99
O=C(Nc1nnc(-c2ccc(Cl)s2)o1)c1ccc(S(=O)(=O)N2CCCCC2)cc1 | 0.16*
O=C(c1ccc2c(=O)n3c(nc2c1)CCCCC3)N1CCN(c2cccc(C(F)(F)F)c2)CC1 | 0.97
CCOCCCNC(=O)c1cc(Nc2ccccc2CC)nc2ccccc12 | 1
CN(CC(=O)NCCc1ccccc1)S(=O)(=O)c1cccc2cccnc12 | 0.93
Cc1ccc(S(=O)(=O)Nc2nc3ccc(C)cc3nc2Nc2cccc(C)c2C)cc1 | 1
CCN(CC)S(=O)(=O)c1ccc(C(=O)Nc2nnc(-c3ccc(Cl)s3)o2)cc1 | 0.96
CCCc1cc(-c2[nH]ncc2-c2ccc3c(c2)OCCO3)c(O)cc1OC | 0.29*
Cc1nc(C)c(-c2csc(Nc3cccc(O)c3)n2)s1 | 0.54
NC(=O)c1oc2ccccc2c1NC(=O)c1ccc(S(=O)(=O)N2CCCC2)cc1 | 1
Cc1c(C(=O)NCCc2ccccc2)oc2ccc(S(=O)(=O)N3CCC(C)CC3)cc12 | 1.1
Cc1cccc(NC(=O)CSc2nccn2-c2ccccc2)c1C | 0.77
COc1ccc(NC(=O)CSc2nccn2-c2ccc(Cl)cc2)c(OC)c1 | 0.49*
SMILES | CBX7 inh
O=C(NCc1cccs1)C1=CCN(S(=O)(=O)c2ccc(F)cc2)CC1 | 1.1
CC1CCN(c2oc(COc3ccc(Cl)cc3)nc2C#N)CC1 | 0.36*
COc1ccc(NC(=O)C(Cc2ccccc2)NS(=O)(=O)c2cccc3cccnc23)cc1 (stereo unspecified) | 1
CC(C)c1ccc(NC(=O)C(c2ccccc2)N2CCc3ccccc32)cc1 (stereo unspecified) | 0.49*
CCCN(CCC)CCNC(=O)C1CCN(c2nc3ccccc3[nH]2)CC1 | 1
Cc1noc(C)c1S(=O)(=O)N(CC(=O)Nc1cccc(Cl)c1)c1ccc(C(C)C)cc1 | 1
O=C(Nc1nnc(C2CC2)o1)c1ccc(S(=O)(=O)N2CCCC2)cc1 | 0.45*
Cc1ccccc1Cn1c(CNC(=O)Cc2ccccc2)nc2ccccc21 | 1.2
COc1ccc(NC(=O)NCCN2CCN(c3cccc(C)c3C)CC2)cc1 | 1.1
Clc1ccc(/C=C/c2nc3ccccc3n2CCOc2ccccc2)cc1 | 1.8
COc1ccc(Cl)cc1NC(=O)CSc1nccn1-c1ccc(F)cc1 | 0.4*
Cc1ccc(-n2cc(-c3ccc4c(c3)OCO4)nc2SCC(=O)Nc2ccccc2)cc1 | 0.81
COc1cccc(-c2cc(C(=O)Nc3c(C)cccc3C)c3ccccc3n2)c1 | 0.99
O=C1Nc2ccccc2SC(c2ccccc2)C1O (stereo unspecified) | 0.19*
O=C(O)c1c[nH]c2ccc(S(=O)(=O)NCCCN3CCCC3=O)cc2c1=O | 0.5*
O=C(O)c1[nH]c2ccccc2c1CC(=O)N1CCCC1 | 1
Cc1ccccc1-c1nc(CN2CCCC(C(=O)NC3CCCCC3)C2)c(C)o1 (stereo unspecified) | 1
O=C1CCCc2c1[nH]c1ccc(C3CCCCC3)cc21 | 0.88
N#Cc1nc(COc2ccc(Cl)cc2)oc1NCc1cccnc1 | 0.97
COc1ccc(OC)c(N2CC(c3nc4ccccc4n3CC(C)C)CC2=O)c1 (stereo unspecified) | 0.95
COc1cccc(-c2nnc(NC(=O)c3ccc(S(=O)(=O)N(C)C)cc3)o2)c1 | 0.23*
O=C(O)C(NS(=O)(=O)c1cccc2cccnc12)c1ccccc1 (stereo unspecified) | 1
COc1ccc(Nc2nnc(-c3ccc(Cl)cc3)c3ccccc23)cc1C(N)=O | 0.98
Cc1ccc(-c2noc(CN3CCN(c4ccc(F)cc4)CC3)n2)cc1 | 0.99
